Compound activity deposited in PubChem by National Center for Advancing Translational Sciences (NCATS).
BAZ2B inh = BAZ2B (human) inhibition; AID 504333; 360,000 compounds, 4.4% hits; Q9UIF8; AlphaScreen BAZ2B-H3K14Ac peptide displacement; Potency, µM (titrated, usually from 114 µM), most hits filed as inhibitors; note: nearly all actives have a fitted effect of over 60% in size
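AlphaScreen displacement of biotin-H3(5-23)K14Ac peptide (50 nM final) from BAZ2B (50 nM final) in PBS pH 7.4, 0.01% Tween-20; complex preformed 30 min RT, then compounds (top 110 uM) 30 min RT, beads 20 min dark.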
HP1b binding inh = HP1-beta chromodomain-methylated histone interaction inhibition | P83916 | AlphaScreen HP1-beta / biotin-H3K9me3 peptide binding | Potency, µM (doses to about 114 µM), most hits filed as inhibitors | 390,000 compounds, 0.56% hits | AID 540317; note: nearly all actives have a fitted effect of over 70% in size
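AlphaScreen: HP1-beta (50 nM) preformed 30 min with biotin-H3(1-18)K9me3 peptide (50 nM) in PBS pH 7.4, 0.01% Tween-20. Compound added for 30 min at RT, then streptavidin donor/nickel chelate acceptor beads (10 ug/mL) for 30 min.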
L3MBTL1 inh-1 = inhibitors of human L3MBTL1. AlphaScreen L3MBTL1–H3K9me1 peptide binding. Potency, µM (highest dose often 57.1 µM), hits mostly inhibitors. 230,000 compounds, 0.66% hits; note: nearly all actives have a fitted effect of over 60% in size
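L3MBTL1 (50 nM) pre-complexed 30 min with biotinylated H3(1-15)K9me1 peptide (75 nM), then compounds added for 30 min at room temperature; AlphaScreen streptavidin donor/nickel chelate acceptor beads (10 ug/mL final) read after 30 min dark incubation.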
G9a block = blocks human histone lysine methyltransferase G9a. Q96KQ7. G9a H3K9 monomethylation, AlphaScreen, 2 h. Potency, µM (highest dose often 102 µM), hits mostly inhibitors. 350,000 compounds, 8.8% hits. AID 504332; note: nearly all actives have a fitted effect of over 75% in size
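G9a (20 nM) was preincubated 15 min with compound, then reacted 2 h at room temperature with 500 nM biotin-H3K9 peptide and 20 µM SAM. Monomethyl-H3K9 detected by AlphaScreen using anti-H3K9me1 antibody.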
JMJD2A Tudor inh = inhibitors of human JMJD2A Tudor domain. AID 504339. AlphaScreen JMJD2A-Tudor / H3K4me3 peptide binding. Potency, µM (titrated, usually from 114 µM), hits mostly inhibitors. 390,000 compounds, 4.4% hits; note: nearly all actives have a fitted effect of over 50% in size
GLS inh = glutaminase GLS (human) inhibition; O94925; Potency, µM (doses to about 45.5 µM), hits mostly inhibitors; GLS enzymatic activity, qHTS titration; 410,000 compounds, 0.21% hits
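hKGA; 45 mM KH2PO4 pH 8.2 + 0.02% Tween-20; cpd via pin tool; 1 mM Gln soln; GluOx/HRP/Amplex Red; RT 30 min; fluor. t0 & final.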
L3MBTL1 inh-2 = L3MBTL1 binding inhibition validated; shares compounds with L3MBTL1 inh-1; 500 compounds, 91% hits; Potency, µM, most hits filed as inhibitors; L3MBTL1 methyl-lysine binding inhibition, biochemical qHTS; note: nearly all actives have a fitted effect of over 70% in size
AlphaScreen ctr2 = AlphaScreen signal inhibition, L3MBTL1 hit counter-screen; shares compounds with L3MBTL1 inh-1; AlphaScreen counterscreen, signal inhibition; Potency, µM (doses to about 57.1 µM), usual class: inhibitors; 500 tested, under 10 active; AID 602224
A number is an active result; . = inactive; ? = inconclusive; / = no result given; [ ] = remark or other dose. Sampled rows, rich in hits. Any-hit rate of the full collection: about 10%. Calls come from the whole dose curve; as a rule, active = well fitted curve in the direction sought with a large enough effect; inconclusive = small, poorly fitted or top-dose-only effect, or another doubt; inactive = no such curve, though single readings can be large; an effect the other way counts as inactive or inconclusive.

SMILES	BAZ2B inh	HP1b binding inh	L3MBTL1 inh-1	G9a block	JMJD2A Tudor inh	GLS inh	L3MBTL1 inh-2	AlphaScreen ctr2
CCCN1Cc2cccc(C(=O)Nc3cccc(C(=O)OCC)c3)c2C1=O	/	.	/	.	.	.	/	/
CN(c1ccccc1)c1ccc(/C=C(\CCC(=O)O)c2nc3ccccc3s2)cc1[N+](=O)[O-]	11µM	?	28µM	?	45µM	.	24	?
CC1CN(c2ccc(Cl)cc2)c2nc3c(c(=O)n(CC(=O)O)c(=O)n3C)n2C1 (configuration not stated)	.	.	/	.	.	.	/	/
C[N+](C)(C)CCOP(=O)(O)OP(=O)([O-])OCC1OC(n2ccc(N)nc2=O)[C@H](O)[C@@H]1O (some centres not stated)	/	/	/	/	/	.	/	/
Cc1c(N2C(=O)c3ccc4c5c(ccc(c35)C2=O)CC4)c(=O)n(-c2ccccc2)n1C	56µM	?	13µM	50µM	?	?	6	.
NC(=O)c1ccc(NC(=O)COC(=O)/C=C/c2ccc(Br)o2)cc1	/	?	14µM	/	20µM	?	6.7	.
O=C(/C=C/c1ccco1)Nc1scc(-c2ccccc2)c1C(=O)O	.	?	25µM	50µM	.	.	2.7	.
C=CCn1c(SCC(=O)c2ccc(O)c(O)c2)nnc1-c1ccc(OC)cc1	.	.	8.9µM	.[0.501 µM]	?	.	13	.
COc1ccc(-c2oc3ncnc(NCCCN(C)C)c3c2-c2ccc(OC)cc2)cc1	.	.	/	.	?	.	/	/
CN(C(=O)Cn1cnc2onc(-c3ccc(F)cc3)c2c1=O)c1ccccc1Cl	.	.	/	.	.	?	/	/
O=C(Oc1c(CN2CCOCC2)cc(Cl)c2cccnc12)c1ccccc1Cl	11µM	.	14µM	.	50µM	?	27	.
Cc1ccc(C)c(N2CCN(C(c3ccccc3)c3nnnn3C(C)(C)C)CC2)c1 (configuration not stated)	/	/	/	/	/	.	/	/
Cc1ccc2nc(NC(=O)C3CCN(S(=O)(=O)c4cc([N+](=O)[O-])ccc4Cl)CC3)sc2c1	35µM	?	10µM	?	40µM	.	9.5	.
N#CCc1ccc(NC(=O)/C=C/c2ccc([N+](=O)[O-])o2)cc1	?	.	4µM	71µM	?	.	27	.
CCC(=O)NC(=S)Nc1ccc(NC(=O)COc2ccc(Cl)cc2Cl)cc1	.	.	.	.	.	.	/	/
Oc1c(CN2CCN(c3ccccn3)CC2)cc(Cl)c2cccnc12	14µM	.	4.5µM	?	32µM	.	21	.
COc1ccc2c(c1)c(=O)oc1c(C)c(OCc3cc(C(=O)O)oc3C)ccc12	?	?	35µM	?	28µM	?	11	.
Cc1ccc(/C=C(\CCC(=O)O)c2nc3ccccc3s2)cc1[N+](=O)[O-]	.	.	.	.	.	.	/	/
COc1ccc(-n2cnc(=S)[nH]c2=S)cc1	/	?	/	/	.	.	/	/
CNc1nc(C(=O)O)nc(N2CCOCC2)n1	11µM	.	20µM	5.6µM	4.5µM	.	?	?
CCc1nn(CC(=O)N2CCCCC2)c(=O)c2cc3sccc3n12	.	.	/	.	.	.	/	/
CCOC(=O)C(C)Sc1nc(-c2ccccn2)ncc1OC (configuration not stated)	3.2µM	.	25µM	.	.[11.4 µM]	.	27	?
Cc1ccc(-c2nnc(Nc3ccc(Br)cc3)c3ccccc23)cc1S(=O)(=O)N1CCOCC1	.	.	/	.	.	.	/	/
COC(=O)CCCC(=O)OC	/	.	.	/	.	.	/	/
O=C(Nc1cc2c(oc1=O)CCCC2=O)c1ccc(Cl)cc1	40µM	.	16µM	.[12.7 µM]	14µM	?	3.8	.
SMILES	BAZ2B inh	HP1b binding inh	L3MBTL1 inh-1	G9a block	JMJD2A Tudor inh	GLS inh	L3MBTL1 inh-2	AlphaScreen ctr2
O=C(CSc1ncccc1-c1nc2ccccc2[nH]1)NCc1ccco1	56µM	?	35µM	10µM	35µM	?	21	?
CC(=O)c1ccc(NC(=S)NC(=O)/C=C/c2ccccc2)cc1	.	.	.	/	.	.	/	/
CN(C)c1ncnc2ccc(-c3ccccc3C(F)(F)F)cc12	/	/	/	.[0.501 µM]	/	/	/	/
CCC1CN(C(=O)N2CCC(C(=O)NCc3cccc(C)c3)CC2)c2ccccc2O1 (configuration not stated)	.	.	/	.	.	.	/	/
Cc1ccc(/C=C2\SC(N3CCN(C(c4ccccc4)c4ccccc4)CC3)=NC2=O)o1	?	.	14µM	4.5µM	?	.	15	.
CCN1C(=O)CS/C1=C(\C#N)S(=O)(=O)c1ccccc1	.	.	.	.	.	.	/	/
O=C1NC(=O)/C(=C/c2ccc(-c3cc(C(=O)O)ccc3Cl)o2)S1	.	.	7.1µM	/	.	.	8.4	.
O=C(O)c1c2c(nc3ccccc13)/C(=C/c1ccc(O)cc1)CC2	40µM	.	4µM	22µM	56µM	?	1.5	.
O=C(CCCSc1ccccc1)Nc1nc(-c2ccco2)c(-c2ccco2)s1	22µM	28µM	22µM	?	40µM	.	24	?
COC(=O)c1ccc(N2NC(=O)/C(=C/c3ccc(-c4ccc(Cl)c(C(=O)O)c4)o3)C2=O)cc1	50µM	?	6.3µM	18µM	56µM	?	1.7	.
Cc1ccc(S(=O)(=O)N2CCN(c3nc(-c4ccco4)nc4ccccc34)CC2)cc1	/	/	/	/	.	/	/	/
CSCCC(NS(=O)(=O)c1ccc(C)c(C(=O)O)c1)C(=O)O (configuration not stated)	.	.	8.9µM	?	.	.	?	.
O=C(Cn1c(=O)n(Cc2ccco2)c(=O)c2c3c(sc21)CCCCC3)c1ccccc1	.	.	35µM	.	?	.	3.8	.
O=C1NN(c2ccccc2)C(=O)/C1=C/c1ccc(-c2ccc(C(=O)O)cc2)o1	50µM	?	13µM	/	56µM	11µM	3	?
CC1Cc2ccccc2N1C(=O)CSc1nc2ccc(NC(=O)COc3ccccc3)cc2s1 (configuration not stated)	.	.	/	.	.	.	/	/
CCc1nnc2c(NCc3cccc(OC)c3)nc3ccccc3n12	.	.	/	.	.	.	/	/
CC1=NOC(=O)/C1=C\c1ccc(-c2ccc(Cl)c(C(=O)O)c2)o1	79µM	?	20µM	16µM	79µM	.	2.7	.
COc1cc(C(=O)NCC(c2cccs2)S(=O)(=O)c2ccc(F)cc2)cc(OC)c1OC (configuration not stated)	.	.	/	.	.	.	/	/
COC(=O)COc1ccc(C2Nc3c(Cl)ccc(C(=O)O)c3C3C=CCC32)cc1 (configuration not stated)	50µM	?	20µM	13µM	45µM	?	17	.
O=C1NN(c2ccc(Br)cc2)C(=O)/C1=C\c1ccc(O)cc1O	?	?	.	/	?	.	/	/
